The full list was thinned out, with hits kept by preference.
Tg IFNy HTS: T. gondii growth inhibition with IFN-gamma, primary screen, cell-based. Toxoplasma gondii growth in IFN-gamma-treated host cells; active compounds read low. activity change, negative = inhibition, % (concentration not given with the values). 69,000 compounds, 3.8% hits. AID 1259416, 2018; in the data active = activity change below about -70%, passing the limit was not always enough;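 also: host cells are HeLa cells infected with Toxoplasma gondii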
The depositor's hits bear a star; ! = not active in a repeat.

`CCOCc1cncc2c1CCN(S(=O)(=O)c1cn(C)cn1)C2` gave Tg IFNy HTS -1.
Screening Cn1nc(-c2ccccn2)c2c1NC(=O)CC2Cn1c(=O)oc2ccccc21 (centres undefined) returned Tg IFNy HTS 60.
O=C(c1cccs1)N1N=C(c2ccc(Cl)cc2)CC1(O)C(F)(F)F (centres undefined) was read as Tg IFNy HTS -97*.
For COc1cccc(-c2nc3c(s2)CN(C(=O)Nc2ccc(OC)c(OC)c2)CC3)c1 the results were Tg IFNy HTS 19.
CCc1ccc(C(=O)N2CCC3(CC2)Nc2cc(OC)ccc2-n2cccc23)cc1 was read as Tg IFNy HTS 16.
CSc1ncc(C(=O)N2CCN(CCOc3ccccc3Cl)CC2)cn1 was read as Tg IFNy HTS 36.
Screening O=c1[nH]c2cc(C(F)(F)F)cc(Br)c2[nH]c1=O returned Tg IFNy HTS -64.
`O=C(c1cc(-c2ccccc2)on1)N1CCCn2cncc2C1` gave Tg IFNy HTS 7.
For CCn1c(C2CCNCC2)nn(CCc2cccc3ccccc23)c1=O the results were Tg IFNy HTS -4.
Screening CC(C)(C)Nc1nc(N2CCOCC2)nc(N2CCOCC2)n1 returned Tg IFNy HTS -22.
Screening COc1ccc(-c2cn(CC[C@@H]3CC[C@@H](NC(=O)c4cnccn4)[C@H](CO)O3)nn2)cc1 returned Tg IFNy HTS -14.
CC(C)c1cccc(NC(=O)Cn2ncc3c(N4CCN(c5ccccn5)CC4)ncnc32)c1 was read as Tg IFNy HTS -93*.
Cn1nc(-c2ccccc2)cc1NC(=O)C1CCCCC1 was read as Tg IFNy HTS 47.
`C(=C/c1ccc2ccccc2n1)/c1ccc2c(c1)OCO2` gave Tg IFNy HTS -94*.
For CCOc1ccc(NC(=O)COc2nc(CC)nc3ccccc23)cc1 the results were Tg IFNy HTS 15.
`Cc1oc(-c2ccc(C(=O)NCCc3ccccc3)cc2)nc1CN1CCc2ccccc21` gave Tg IFNy HTS -127*.
Clc1ccccc1CSc1nc2ccccc2[nH]1 was read as Tg IFNy HTS -37.
Cc1ccc(N2CCO[C@H]3CN(c4ncc(F)cn4)CC[C@@H]3C2)nn1 was read as Tg IFNy HTS -9.
Screening CC1(C)Cc2ccccc2-c2nc(-c3ccccc3)oc(=O)c21 returned Tg IFNy HTS 6.
`COc1ccc2c(c1OC)C(=O)OC2[C@H]1c2c(cc3c(c2OC)OCO3)CCN1C` (some centres undefined) gave Tg IFNy HTS 24.
`CCOC(=O)N1CCC2(CC1)OC(=O)C(C)=C2C(=O)NCc1ccccc1Cl` gave Tg IFNy HTS 80.
Screening CN(C)S(=O)(=O)N1CC[C@@]2(C[C@H](N3CCCC3=O)CCO2)C1 returned Tg IFNy HTS -40.
`Cc1nc(-c2cccc(F)c2)sc1CCNC(=O)C(=O)Nc1ccc(F)cc1` gave Tg IFNy HTS 14.
Screening CCCCc1nnc(NC(=O)C2CC(=O)N(CCc3c[nH]c4ccc(OC)cc34)C2)s1 (centres undefined) returned Tg IFNy HTS 68.
For Cn1cc(Cl)c(C(=O)OCC(=O)Nc2ccccc2Cl)n1 the results were Tg IFNy HTS -27.
CCc1nn(C)c(Cl)c1CN1CCN(Cc2ccc(Cl)cc2)CC1 was read as Tg IFNy HTS -15.
Screening Cc1cc(C)c(N(Cc2ccccc2)S(=O)(=O)c2ccc(OCCNC(=O)c3cc4ccccc4o3)cc2)c(C(=O)NO)c1 returned Tg IFNy HTS -72*!.
Cn1c(=O)c2c(nc(CN3CCc4ccccc4C3)n2Cc2ccccc2F)n(C)c1=O was read as Tg IFNy HTS -79*.
Cc1cccc2c(-c3ccc[nH]c3=O)c[nH]c12 was read as Tg IFNy HTS 10.
`Cc1ccccc1CNc1nc(CCn2ncc3c2CCCC3)cc(=O)[nH]1` gave Tg IFNy HTS 7.
Screening COCCN1CCCC12CCN(Cc1cc(C)nn1C)CC2 returned Tg IFNy HTS -56.
For CCOCC1COCCC12CCN(C(=O)c1ccn(C)n1)CC2 (centres undefined) the results were Tg IFNy HTS 53.
For OC(COc1ccc(F)cc1)(c1ccc(Cl)cc1)c1ccc(Cl)cc1 the results were Tg IFNy HTS -99*.
COc1ccc(F)c(CN2CCC(NS(C)(=O)=O)CC2)c1Cl was read as Tg IFNy HTS 4.
For COc1ccccc1-c1nc(Cn2nnc(C(=O)Nc3cc(Cl)ccc3C)c2C)c(C)o1 the results were Tg IFNy HTS 12.
CCOC(=O)c1ccc(N2CCCCC2)c(NS(=O)(=O)c2ccc(C)cc2)c1 was read as Tg IFNy HTS -100*.
Clc1ccc(NCn2nnc3ccccc32)cc1 was read as Tg IFNy HTS 90.
CC[C@@H](C(=O)[C@@H](C)[C@@H](O)[C@H](C)[C@@H]1O[C@@H]([C@@H](CC)C(=O)O)CC[C@@H]1C)[C@H]1OC2(C=C[C@@H](O)[C@]3(CC[C@@](C)(C4CC[C@](O)(CC)[C@H](C)O4)O3)O2)[C@H](C)C[C@@H]1C (some centres undefined) was read as Tg IFNy HTS -84*.
Cc1ccccc1-c1ccc([C@H]2[C@H](CO)N3CCCCN(S(=O)(=O)Cc4ccccc4)C[C@@H]23)cc1 was read as Tg IFNy HTS -47.
Fc1ccc(C(c2ccccc2)(c2ccccc2F)n2ccnc2)cc1 (centres undefined) was read as Tg IFNy HTS -71*.
`Cn1ccnc1CN1CCC2(CC1)CN(C(=O)c1cccnc1)CCO2` gave Tg IFNy HTS -18.
C=C1CC[C@H](O)C/C1=C/C=C1\CCC[C@]2(C)[C@@H]([C@H](C)CCCC(C)C)CC[C@@H]12 was read as Tg IFNy HTS -75*.
Cc1oc(-c2ccc(NC(=O)c3cc(F)cc(F)c3)cc2)nc1Cn1cccn1 was read as Tg IFNy HTS 20.
Screening CN1C(=O)CO[C@@H]2CN(C(=O)CCc3ccccc3)C[C@@H]21 returned Tg IFNy HTS 95.
`CN(Cc1cccc2ncccc12)Cc1cnn2cccnc12` gave Tg IFNy HTS 2.
`CCOc1cc(CCC(=O)N2CCc3[nH]c4c(Cl)cccc4c3C2)on1` gave Tg IFNy HTS 40.
Screening Fc1cnc(N2CCOCC3(CCN(c4ccccn4)C3)C2)nc1 (centres undefined) returned Tg IFNy HTS -3.
For O=C1NCCN2CCN(S(=O)(=O)c3ccc(Cl)cc3Cl)CC12 (centres undefined) the results were Tg IFNy HTS 6.
For O=C(O)c1ccc(-c2ccc(O)c(F)c2)cc1 the results were Tg IFNy HTS 42.
Screening Cc1ccccc1C(=O)NCCc1sc(-c2ccc(Cl)cc2)nc1C returned Tg IFNy HTS -56.

Compound activity from PubChem BioAssay.
